Source: PubChem BioAssay
KB-3-1 tox – KB-3-1 parental cell cytotoxicity; KB-3-1 viability, CellTiter-Glo ATP luminescence, 72 h; Potency, µM (top dose mostly 46.1 µM), hits mostly cytotoxic; 400,000 tested, 1.4% active; note: % is set by controls: 0 for no effect and ±100 for the full control effect; nearly all actives have a fitted effect of over 60% in size
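Luminescent ATP read-out (CellTiter-Glo) measures survival of drug-naive KB-3-1 cells after 72 h compound exposure at 37 °C. Titration series was screened from lowest to highest concentration, with DMSO vehicle plates as background controls.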
SW480 rereplic – induces DNA re-replication in SW480 colon adenocarcinoma cells. 340,000 tested, 1.8% active. AID 624297. SW480 DNA re-replication, Hoechst DNA content imaging, 48 h. Potency, µM (top dose mostly 46.1 µM), inactives show at the highest dose re-replication activation, most hits filed as activators; note: % of control where 0% means no effect; nearly all actives have a fitted effect of over 55% in size
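Image-based DNA-content assay: after two days of treatment, nuclei were labelled with the DNA dye Hoechst and imaged, and hits were compounds raising the count of nuclei showing high fluorescence intensity.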
KB-V1 MDR tox – KB-V1 MDR subline cytotoxicity; AID 1347076; 400,000 tested, 3.4% active; KB-V1 MDR cells viability, CellTiter-Glo, 72 h; Potency, µM (titrated, usually from 46.1 µM), actives largely listed as cytotoxic; note: % is set by controls: 0 for no effect and ±100 for the full control effect; nearly all actives have a fitted effect of over 60% in size
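Cytotoxicity toward P-gp-expressing KB-V1 cells was determined as loss of CellTiter-Glo luminescence after 72 h at 37 degrees C. Compounds were tested in quantitative HTS format across a concentration range, with curves fitted to normalized data.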
PINK1 modulator – modulators of PINK1 expression | Potency, µM (doses to about 76.6 µM), for the others: top-dose activation (PINK1 increase), usual class: activators | PINK1 immunofluorescence, high-content cytometry, 24 h | 410,000 tested, 0.2% active; active = well fitted activation curve with a large enough effect; inconclusive = small, poorly fitted or top-dose-only effect; cell line not stated here; note: % of control where 0% means no effect; nearly all actives have a fitted effect of over 65% in size
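PINK1 protein level read as immunofluorescence by microplate cytometer in a fixed, stained stable cell line after 24 h exposure to five compound concentrations, with CCCP as control.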
PTAP TSG101 blk – blocks PTAP/TSG101 interaction to inhibit HIV-1 budding | Potency, µM (titrated, usually from 115 µM), for inactives: top-dose activity change, negative = inhibition, actives largely listed as inhibitors | Fluorescence polarization, FITC-PTAP peptide / Tsg101 binding | 340,000 tested, under 10 active | Q99816; active = well fitted inhibition curve with a large enough effect in the main read-out, with a control signal flat, not every such curve was filed as active; inconclusive = small, poorly fitted or top-dose-only effect, or effect the other way, or a change in a side signal; inactive = no such curve, though single readings can be large or run the other way; note: % of control where 0% means no effect
Target sequence (Q99816 whole entry, looked up): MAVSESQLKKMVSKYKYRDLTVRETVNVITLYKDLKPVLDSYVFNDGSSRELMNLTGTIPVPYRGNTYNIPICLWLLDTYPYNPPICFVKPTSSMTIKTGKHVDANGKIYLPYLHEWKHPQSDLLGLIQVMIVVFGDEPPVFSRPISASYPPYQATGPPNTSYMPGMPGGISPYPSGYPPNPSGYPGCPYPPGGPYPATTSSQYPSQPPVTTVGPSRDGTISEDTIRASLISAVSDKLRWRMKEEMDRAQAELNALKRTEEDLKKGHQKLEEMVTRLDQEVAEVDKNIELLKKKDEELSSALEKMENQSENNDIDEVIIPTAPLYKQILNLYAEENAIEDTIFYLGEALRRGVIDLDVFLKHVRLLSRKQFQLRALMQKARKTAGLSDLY
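Steps: Tsg101 binding domain dispensed (10 uM final), compounds pinned in DMSO, FITC-labeled PTAP-motif peptide added (50 nM final); after 20 min binding at room temperature, polarization measured.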
MCF10A rereplic – DNA re-replication induction in MCF 10a cells | 350,000 tested, 2.9% active | MCF 10A DNA re-replication, Hoechst nuclear intensity, 48 h | Potency, µM (doses to about 46.1 µM), inactives show at the top dose activity, positive = re-replication, most hits filed as activators; note: % of control where 0% means no effect; nearly all actives have a fitted effect of over 50% in size
Active calls of the source: *; i = inactive; ? = inconclusive; · = no result given; ! = not confirmed by another sample; [ ] = another dose, or the depositor's remark. In the library only some 6.8% were active in any assay of this set; here they are far more common. Unless noted, calls come from the whole dose curve; as a rule, active = well fitted curve in the direction sought with a large enough effect; inconclusive = small, poorly fitted or top-dose-only effect, or another doubt; inactive = no such curve, though single readings can be large; an effect the other way counts as inactive or inconclusive. Potency is the fitted concentration of half-maximal effect.

SMILES | KB-3-1 tox | SW480 rereplic | KB-V1 MDR tox | PINK1 modulator | PTAP TSG101 blk | MCF10A rereplic
COc1ccc(NC(=O)CSCc2cnn(-c3ccccc3)c2-n2cccc2)cc1 | · | · | · | 0% | · | ·
Cc1ccc(OCC(=O)NCC(c2ccc(Cl)cc2)N2CCCCC2)cc1 (stereo not drawn) | i | · | i | 5% | · | ·
CCOC(=O)C(=CNc1cc(Cl)c(-c2ccco2)c(Cl)c1)C(=O)OCC | i | 22% | i | 3% | -11% | 16µM*
CCOc1ccc(N=C2SC(C(=O)Nc3ccccc3C#N)C(N)=C2C(=O)Nc2ccc(Cl)cc2)cc1 (stereo not drawn) | i | -2% | i | 4% | -4% | ?
O=C(Oc1c(-c2ccccc2)oc2ccccc2c1=O)c1ccccc1 | ? | -2% | 12µM* | 1% | 0% | ?
Cc1c(NC(=O)c2cccc(F)c2)c(=O)n(-c2ccccc2)n1C | i | 1% | i | -1%[38.3 µM] | -10% | -21%
COc1ccccc1C(=O)Nc1cc(Cl)ccc1-n1cncn1 | i | 3% | i | 0% | -5% | -2%
CCOC1=C2CN(S(=O)(=O)c3ccc(Cl)cc3)[C@H](c3ccccc3)C[C@@H]2N(S(=O)(=O)c2ccc(C)cc2)[C@H](c2ccccc2)C1 | i | · | i | -1% | · | ·
COCCCNC(=S)NCCNc1nc2c(C)c(C)ccc2cc1C#N | i | ? | ? | 5% | -2% | 23µM*
Cc1ccc(OCCCC(=O)Nc2ccc(Cl)c(S(=O)(=O)N3CCOCC3)c2)cc1 | 15µM* | ? | 7.3µM* | 2% | 1% | ?
COc1ccc2[nH]c(CN3CCN(CC=C(C)C)C(CCO)C3)c(C)c2c1 (stereo not drawn) | i | -10% | i | 0% | -10% | 16µM*
CN1CCN(CC(O)COc2ccccc2)CC1 (stereo not drawn) | i | -1% | i | -2% | ? | -2%
C=CCn1c(SCC(=O)Nc2ccc3c(c2)OCCO3)nnc1-c1ccco1 | i | -3% | 9.2µM* | 2% | 0% | 17%
COc1ccccc1-c1nc(S(=O)(=O)c2ccccc2)c(N2CCC(C)CC2)o1 | i | · | i | 0% | · | ·
Cc1cc(S(=O)(=O)Nc2ccc(-c3ccc(N4CCCCC4)nn3)cc2)c(C)cc1Cl | i | · | ? | 0% | · | ·
COc1cc(C(=O)Nc2ccc(-c3cc(C(F)(F)F)nn3-c3ccccc3)cc2)cc(OC)c1OC | ? | · | i | 2% | · | ·
CN(C)S(=O)(=O)c1cccc(NC(=S)Nc2cccc3cnccc23)c1 | ? | ? | i | 2% | -11% | 21µM*
COc1ccc(S(=O)(=O)Nc2ccccc2C(=O)Nc2nc(-c3ccc(F)cc3)cs2)cc1OC | ? | ? | 15µM* | ? | -11% | ?
Cc1cnc(SCc2ccccn2)nc1C1CCCN(C(=O)c2noc3c2CCCC3)C1 (stereo not drawn) | · | · | · | 0% | · | ·
Cc1ccc(NC(=O)CCNC(=O)c2ccc(Br)cc2)cc1S(=O)(=O)N1CCCCCC1 | ? | -7% | 21µM* | ? | 0% | ?
N#Cc1c(SCC(=O)Nc2nc3ccc(Br)cc3s2)sc2c(O)cc(=O)[nH]c12 | i | 12µM* | ? | 1% | ? | 15%
O=C(Cn1nnc2ccccc21)OCc1ccccc1 | i | -2% | i | 5% | 0% | 0.65µM*
CO/N=C(/CNC(=O)c1cccc(Cl)c1)c1ccc(Cl)cc1 | i | -125% | 23µM* | ? | -3% | -2%
N#CCCSc1ncnc2c1oc1ccccc12 | ? | -12% | 12µM* | -7%[38.3 µM] | -6% | -8%
O=C1CCSC2(C(=O)N(Cc3ccc(F)cc3)c3ccccc32)N1c1ccc(Cl)cc1 (stereo not drawn) | i | · | i | 10% | · | ·
SMILES | KB-3-1 tox | SW480 rereplic | KB-V1 MDR tox | PINK1 modulator | PTAP TSG101 blk | MCF10A rereplic
COc1ccccc1N1CCN(S(=O)(=O)c2c(C)sc3ncn(CC(=O)N(C)c4ccc(Cl)cc4)c(=O)c23)CC1 | i | · | i | 1% | · | ·
COCCCN1C(=O)c2[nH]nc(-c3ccccc3O)c2C1c1cccc(Cl)c1 (stereo not drawn) | 8.2µM* | 16µM* | 21µM* | -3% | 1% | 15µM*
Cc1ccc(-n2nc3c(N4CCCC(C(=O)NCc5ccccc5C)C4)nnc(C)c3c2C)cc1 (stereo not drawn) | · | · | · | 3% | · | ·
CSc1ccc(CN(C)C(=O)CNC(=O)c2ccc3c(c2)OCO3)cc1 | i | -4% | 21µM* | -3% | -8% | 14%
Cc1nnc(N2C(=O)c3cccc4c([N+](=O)[O-])ccc(c34)C2=O)s1 | i | ? | i | 4% | -3% | 23µM*
N#Cc1ccccc1NC(=O)CSc1nnc(-c2ccccc2)n1-c1ccccc1 | ? | 23µM* | 15µM* | 0% | -3% | ?
COCC(=O)N1CCC2(CCCN(C(=O)Nc3cccc(F)c3)C2)CC1 | · | · | · | -1% | · | ·
Cc1ccccc1Nc1c(-c2ccc(N3CCOCC3)cc2)nc2cnccn12 | i | 15% | i | 1% | 0% | ?
CCOc1ccccc1CNS(=O)(=O)c1ccc2c(c1)CCCN2C(C)=O | i | · | i | -1% | · | ·
CN1c2ccc(Cl)cc2-c2nc(SCC(=O)NCc3ccccc3)ncc2S1(=O)=O | i | · | i | 2% | · | ·
CC1CCN(C(=O)C(NS(=O)(=O)c2cccc3nsnc23)C(C)C)CC1 (stereo not drawn) | i | -22% | i | 0% | 1% | 4%
CCc1nc2ccc(C(=O)NCc3ccco3)cc2nc1CC | i | -6% | i | 0% | 1% | 0%
CC(C)NC(=O)N1CC[C@@]2(CCCN(C(=O)c3ccncc3)C2)C1 | · | · | · | 1% | · | ·
COc1ccc(/C=N/NC(=O)C(C)n2cnc3ccccc3c2=O)cc1 (stereo not drawn) | i | -5% | i | 0% | 0% | -16%
CCOC(=O)c1sc2nc(C)nc(N3CCCCC3C)c2c1C (stereo not drawn) | i | 4% | i | 11% | -1% | 18µM*
O=C(CCC(=O)Nc1ccc(Cl)cc1Cl)N/N=C/c1ccc([N+](=O)[O-])o1 | ? | 4.6µM* | ? | ? | -6% | ?
N=c1c(C(=O)NCc2ccccc2)cc2c(=O)n3ccccc3nc2n1Cc1ccco1 | i | 16µM* | i | 2% | -5% | 13µM*
Fc1cccc(-n2cc(-c3ccccc3)c3c(=S)nc[nH]c32)c1 | ? | 4% | i | 1% | -1% | 9%
O=C1CCN(Cc2ccccc2)CCN1[C@H](CSc1ccccc1)Cc1ccccc1 | ? | -3% | 15µM*! | 2% | 1% | 4%
